We go through one sequence from publication PMC7862700, “An all-to-all approach to the identification of sequence-specific readers for epigenetic DNA modifications on cytosine”.

What all share (experiment): DAPPL (digital affinity profiling via proximity ligation, sequencing); 10 mM Tris-HCl pH 7.5, 50 mM NaCl, 1 mM DTT, 4% glycerol, room temperature, 30 min; GST-TFs on glutathione beads, 16-mer random dsDNA library, 0.1% formaldehyde crosslink after washing; high values mean tight binding
The target in one experiment is T1, FLI1 (Homo sapiens, UniProt Q01543 1-452).
T1 sequence: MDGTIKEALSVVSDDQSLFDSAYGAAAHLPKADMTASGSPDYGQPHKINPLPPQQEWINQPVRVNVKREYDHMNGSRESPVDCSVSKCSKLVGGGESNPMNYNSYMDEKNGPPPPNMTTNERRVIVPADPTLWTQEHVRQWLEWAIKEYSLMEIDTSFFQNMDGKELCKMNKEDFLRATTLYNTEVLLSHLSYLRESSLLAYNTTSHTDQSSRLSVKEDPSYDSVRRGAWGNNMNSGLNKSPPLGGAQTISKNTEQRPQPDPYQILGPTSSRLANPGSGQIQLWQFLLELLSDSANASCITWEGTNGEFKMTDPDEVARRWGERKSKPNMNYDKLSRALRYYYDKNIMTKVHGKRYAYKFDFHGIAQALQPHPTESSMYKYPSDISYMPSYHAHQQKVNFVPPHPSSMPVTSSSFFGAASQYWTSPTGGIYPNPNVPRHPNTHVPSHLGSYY
The conditions noted are these: protein: recombinant; tags: N-terminal GST; dsDNA, one strand shown. The procedure, abridged: (§1)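 The binding signal reported is, for every hexamer, its read frequency for a factor over its read frequency for the tag-only sample. Reads came from pools of yeast-expressed, GST-fused human transcription factors on glutathione beads, barcoded with DNA and mixed with that sample, which were incubated with 200 nmole of a random double-stranded 16-mer DNA library in Tris/NaCl/DTT/glycerol buffer at room temperature for 30 min. After washing, the pools were crosslinked with 0.1% formaldehyde, proximity-ligated with BsaI/T4 ligase for 1 h at 37 °C, PCR-amplified and sequenced on an Illumina NextSeq500.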

Another experiment concerns the target T2, ELK1 (Homo sapiens, UniProt P19419 1-428).
T2 sequence: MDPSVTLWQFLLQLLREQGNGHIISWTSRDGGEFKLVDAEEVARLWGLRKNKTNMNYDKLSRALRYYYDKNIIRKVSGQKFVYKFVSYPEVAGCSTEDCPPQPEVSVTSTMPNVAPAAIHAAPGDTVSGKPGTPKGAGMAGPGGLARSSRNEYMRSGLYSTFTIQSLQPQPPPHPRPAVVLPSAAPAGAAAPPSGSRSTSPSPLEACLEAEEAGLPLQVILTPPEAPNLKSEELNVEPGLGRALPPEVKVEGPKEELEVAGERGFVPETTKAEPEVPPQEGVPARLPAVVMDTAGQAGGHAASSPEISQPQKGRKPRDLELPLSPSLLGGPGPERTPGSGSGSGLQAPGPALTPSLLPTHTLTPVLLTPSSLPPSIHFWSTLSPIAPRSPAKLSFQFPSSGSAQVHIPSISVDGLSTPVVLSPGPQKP
The conditions noted are these: protein: recombinant; tags: N-terminal GST; dsDNA, one strand shown. The procedure, abridged:
as §1

For another experiment, the target named is T3, GABPA (Homo sapiens, UniProt Q06546 1-454).
T3 sequence: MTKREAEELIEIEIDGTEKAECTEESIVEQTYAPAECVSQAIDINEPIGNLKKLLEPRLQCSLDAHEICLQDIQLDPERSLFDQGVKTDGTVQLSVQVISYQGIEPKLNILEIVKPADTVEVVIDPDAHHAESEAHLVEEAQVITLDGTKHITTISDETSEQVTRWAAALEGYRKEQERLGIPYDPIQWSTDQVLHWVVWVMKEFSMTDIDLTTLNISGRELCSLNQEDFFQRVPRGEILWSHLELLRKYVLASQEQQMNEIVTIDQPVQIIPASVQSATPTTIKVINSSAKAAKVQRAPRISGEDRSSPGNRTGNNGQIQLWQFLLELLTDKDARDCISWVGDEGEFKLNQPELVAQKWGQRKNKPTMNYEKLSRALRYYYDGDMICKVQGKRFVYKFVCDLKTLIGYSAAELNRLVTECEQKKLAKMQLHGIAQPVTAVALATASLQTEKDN
The note with it: protein: recombinant; tags: N-terminal GST; dsDNA, one strand shown. The procedure, abridged: as §1

The next experiment deals with T4, ERG (Homo sapiens, UniProt P11308 1-479).
T4 sequence: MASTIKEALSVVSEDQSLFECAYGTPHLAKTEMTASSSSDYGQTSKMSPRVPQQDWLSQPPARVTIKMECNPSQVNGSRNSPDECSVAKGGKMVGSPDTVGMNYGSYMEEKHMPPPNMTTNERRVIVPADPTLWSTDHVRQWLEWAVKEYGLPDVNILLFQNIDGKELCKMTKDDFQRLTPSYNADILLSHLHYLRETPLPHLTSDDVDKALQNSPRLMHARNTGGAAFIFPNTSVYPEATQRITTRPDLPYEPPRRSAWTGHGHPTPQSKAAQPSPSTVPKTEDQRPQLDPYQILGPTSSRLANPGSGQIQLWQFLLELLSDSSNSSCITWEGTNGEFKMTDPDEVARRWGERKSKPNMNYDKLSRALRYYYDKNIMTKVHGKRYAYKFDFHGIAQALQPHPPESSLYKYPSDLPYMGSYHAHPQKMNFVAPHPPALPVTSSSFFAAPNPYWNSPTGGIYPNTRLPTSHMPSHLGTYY
The note with it: protein: recombinant; tags: N-terminal GST; dsDNA, one strand shown. The essentials: as §1

A further experiment addresses ELF1 (Homo sapiens, UniProt P32519 1-619). The conditions noted are these: protein: recombinant; tags: N-terminal GST; dsDNA, one strand shown. The procedure, abridged:
as §1

The target of another experiment is T5, EHF (Homo sapiens, UniProt Q9NZC4 1-300).
T5 sequence: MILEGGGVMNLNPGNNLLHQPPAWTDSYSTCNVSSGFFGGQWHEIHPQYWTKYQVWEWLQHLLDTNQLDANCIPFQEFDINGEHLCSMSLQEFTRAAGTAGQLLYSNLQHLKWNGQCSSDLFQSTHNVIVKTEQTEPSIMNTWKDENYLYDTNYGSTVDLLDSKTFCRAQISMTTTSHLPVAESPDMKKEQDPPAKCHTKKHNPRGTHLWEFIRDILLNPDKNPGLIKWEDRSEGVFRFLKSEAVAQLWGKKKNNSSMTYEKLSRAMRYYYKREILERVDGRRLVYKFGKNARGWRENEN
The note with it: protein: recombinant; tags: N-terminal GST; dsDNA, one strand shown. The essentials:
as §1

The target of another experiment is SPI1 (Homo sapiens, UniProt P17947 1-270). The conditions noted are these: protein: recombinant; tags: N-terminal GST; dsDNA, one strand shown. The essentials: as §1
The next experiment has as its target SPIB (Homo sapiens, UniProt Q01892 1-262). The conditions noted are these: protein: recombinant; tags: N-terminal GST; dsDNA, one strand shown. The essentials: as §1
The target of another experiment is T6, ELK3 (Homo sapiens, UniProt P41970 1-407).
T6 sequence: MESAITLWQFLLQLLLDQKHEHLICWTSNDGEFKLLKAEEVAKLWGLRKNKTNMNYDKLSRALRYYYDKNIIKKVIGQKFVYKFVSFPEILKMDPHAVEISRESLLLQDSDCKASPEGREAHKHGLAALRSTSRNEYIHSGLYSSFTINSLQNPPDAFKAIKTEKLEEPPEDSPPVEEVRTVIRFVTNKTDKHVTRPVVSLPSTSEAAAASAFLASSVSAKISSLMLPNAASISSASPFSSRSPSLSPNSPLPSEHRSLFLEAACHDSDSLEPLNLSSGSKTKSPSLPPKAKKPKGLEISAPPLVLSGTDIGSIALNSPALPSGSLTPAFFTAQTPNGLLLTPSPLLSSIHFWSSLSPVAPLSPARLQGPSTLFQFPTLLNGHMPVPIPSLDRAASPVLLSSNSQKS
The note with it: protein: recombinant; tags: N-terminal GST; dsDNA, one strand shown. The procedure, abridged:
as §1

The next experiment addresses T7, FEV (Homo sapiens, UniProt Q99581 1-238).
T7 sequence: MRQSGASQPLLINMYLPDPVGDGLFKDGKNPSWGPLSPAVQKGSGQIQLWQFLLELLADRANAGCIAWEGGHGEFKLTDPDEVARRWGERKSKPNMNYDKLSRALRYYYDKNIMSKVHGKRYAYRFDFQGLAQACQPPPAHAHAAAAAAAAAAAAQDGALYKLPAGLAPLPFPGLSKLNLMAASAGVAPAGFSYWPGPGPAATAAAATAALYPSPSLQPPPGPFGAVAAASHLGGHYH
The note with it: protein: recombinant; tags: N-terminal GST; dsDNA, one strand shown. The procedure, abridged:
as §1

The target of a further experiment is ETV5 (Homo sapiens, UniProt P41161 1-510). The note with it: protein: recombinant; tags: N-terminal GST; dsDNA, one strand shown. The essentials:
as §1

The target in a further experiment is HSF1 (Homo sapiens, UniProt Q00613 1-529). The note with it: protein: recombinant; tags: N-terminal GST; chain copies: 3; dsDNA, one strand shown. The procedure, abridged: as §1
Sequence of HSF1 (Q00613 whole entry): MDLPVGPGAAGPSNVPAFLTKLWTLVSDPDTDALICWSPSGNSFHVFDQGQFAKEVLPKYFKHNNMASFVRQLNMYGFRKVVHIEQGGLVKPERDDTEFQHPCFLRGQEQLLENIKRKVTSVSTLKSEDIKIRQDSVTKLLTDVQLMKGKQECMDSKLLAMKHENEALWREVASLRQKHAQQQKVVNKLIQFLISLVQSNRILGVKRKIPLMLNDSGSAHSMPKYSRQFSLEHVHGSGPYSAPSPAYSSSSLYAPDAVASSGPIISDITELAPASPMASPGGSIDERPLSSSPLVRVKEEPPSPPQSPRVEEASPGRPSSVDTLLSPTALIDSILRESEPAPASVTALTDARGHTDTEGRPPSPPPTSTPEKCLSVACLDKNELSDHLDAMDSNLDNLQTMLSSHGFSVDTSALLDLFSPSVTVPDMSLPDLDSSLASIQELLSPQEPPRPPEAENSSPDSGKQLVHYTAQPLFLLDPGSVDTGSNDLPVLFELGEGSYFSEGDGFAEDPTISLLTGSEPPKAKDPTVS
A further experiment deals with T8, SPIC (Homo sapiens, UniProt Q8N5J4 1-248).
T8 sequence: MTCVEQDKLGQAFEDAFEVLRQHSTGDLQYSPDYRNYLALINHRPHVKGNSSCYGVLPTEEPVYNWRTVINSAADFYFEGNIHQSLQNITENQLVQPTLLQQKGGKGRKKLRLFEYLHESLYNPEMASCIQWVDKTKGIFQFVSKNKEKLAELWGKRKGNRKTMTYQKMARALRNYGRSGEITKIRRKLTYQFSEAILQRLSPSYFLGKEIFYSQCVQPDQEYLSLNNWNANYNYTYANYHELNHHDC
The conditions noted are these: protein: recombinant; tags: N-terminal GST; dsDNA, one strand shown. The procedure, abridged: as §1

For the next experiment, the target named is ELF4 (Homo sapiens, UniProt Q99607 1-663). The note with it: protein: recombinant; tags: N-terminal GST; dsDNA, one strand shown. The procedure, abridged: as §1
Sequence of ELF4 (Q99607 whole entry): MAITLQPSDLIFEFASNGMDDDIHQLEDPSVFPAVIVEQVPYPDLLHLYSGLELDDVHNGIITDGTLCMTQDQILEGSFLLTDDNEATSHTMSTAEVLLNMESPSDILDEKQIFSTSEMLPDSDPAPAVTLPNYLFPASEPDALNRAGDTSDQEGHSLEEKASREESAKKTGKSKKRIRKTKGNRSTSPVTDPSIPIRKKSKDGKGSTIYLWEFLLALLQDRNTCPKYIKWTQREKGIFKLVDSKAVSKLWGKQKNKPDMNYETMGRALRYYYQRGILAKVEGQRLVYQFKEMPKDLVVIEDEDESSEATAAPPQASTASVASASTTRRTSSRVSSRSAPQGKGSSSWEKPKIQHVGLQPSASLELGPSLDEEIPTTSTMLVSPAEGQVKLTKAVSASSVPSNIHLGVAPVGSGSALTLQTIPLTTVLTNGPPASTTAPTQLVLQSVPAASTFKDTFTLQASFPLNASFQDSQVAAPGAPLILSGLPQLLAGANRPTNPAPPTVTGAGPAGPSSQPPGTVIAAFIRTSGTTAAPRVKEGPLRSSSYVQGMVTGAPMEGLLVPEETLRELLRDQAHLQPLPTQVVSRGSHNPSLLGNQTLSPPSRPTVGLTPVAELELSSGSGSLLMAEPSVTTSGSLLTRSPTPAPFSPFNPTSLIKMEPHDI
In a further experiment the target is T9, ELK4 (Homo sapiens, UniProt P28324-2 1-405).
T9 sequence: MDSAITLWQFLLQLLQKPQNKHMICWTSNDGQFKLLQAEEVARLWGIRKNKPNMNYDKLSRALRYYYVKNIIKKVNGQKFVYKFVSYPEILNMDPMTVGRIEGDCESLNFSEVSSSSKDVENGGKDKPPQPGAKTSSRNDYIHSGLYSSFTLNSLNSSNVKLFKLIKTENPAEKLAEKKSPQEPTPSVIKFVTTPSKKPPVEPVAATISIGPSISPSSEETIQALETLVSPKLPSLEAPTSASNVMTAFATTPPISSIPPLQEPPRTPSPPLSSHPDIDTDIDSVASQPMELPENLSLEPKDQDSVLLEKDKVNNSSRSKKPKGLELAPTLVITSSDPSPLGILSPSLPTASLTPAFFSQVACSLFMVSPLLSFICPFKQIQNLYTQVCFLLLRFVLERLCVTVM
The note with it: protein: recombinant; tags: N-terminal GST; dsDNA, one strand shown. The procedure, abridged: as §1

In another experiment the target is T10, ETV2 (Homo sapiens, UniProt O00321 1-342).
T10 sequence: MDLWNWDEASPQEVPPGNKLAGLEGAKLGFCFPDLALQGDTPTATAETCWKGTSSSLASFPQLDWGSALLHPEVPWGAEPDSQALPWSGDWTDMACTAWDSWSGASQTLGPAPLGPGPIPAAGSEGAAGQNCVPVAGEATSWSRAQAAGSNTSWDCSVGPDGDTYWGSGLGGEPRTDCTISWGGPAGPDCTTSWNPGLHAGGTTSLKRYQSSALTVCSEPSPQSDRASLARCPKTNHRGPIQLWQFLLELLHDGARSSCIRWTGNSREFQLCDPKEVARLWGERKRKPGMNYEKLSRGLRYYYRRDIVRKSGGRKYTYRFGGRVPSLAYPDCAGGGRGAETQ
The conditions noted are these: protein: recombinant; tags: N-terminal GST; dsDNA, one strand shown. The essentials: as §1

The target in another experiment is T11, ELF3 (Homo sapiens, UniProt P78545 1-371).
T11 sequence: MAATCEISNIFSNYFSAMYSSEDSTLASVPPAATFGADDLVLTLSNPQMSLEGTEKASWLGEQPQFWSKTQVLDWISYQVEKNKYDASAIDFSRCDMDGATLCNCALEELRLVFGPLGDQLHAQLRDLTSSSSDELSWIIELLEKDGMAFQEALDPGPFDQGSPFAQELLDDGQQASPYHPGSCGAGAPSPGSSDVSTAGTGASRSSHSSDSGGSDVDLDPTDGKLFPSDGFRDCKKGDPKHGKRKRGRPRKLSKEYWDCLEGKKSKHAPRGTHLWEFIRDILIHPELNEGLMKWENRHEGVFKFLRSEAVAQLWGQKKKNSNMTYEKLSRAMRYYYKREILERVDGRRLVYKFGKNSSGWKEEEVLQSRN
The conditions noted are these: protein: recombinant; tags: N-terminal GST; dsDNA, one strand shown. The essentials: as §1

The target in the next experiment is CRX (Homo sapiens, UniProt O43186 1-299). The conditions noted are these: protein: recombinant; tags: N-terminal GST; dsDNA, one strand shown. The procedure, abridged: as §1
Sequence of CRX (O43186 whole entry): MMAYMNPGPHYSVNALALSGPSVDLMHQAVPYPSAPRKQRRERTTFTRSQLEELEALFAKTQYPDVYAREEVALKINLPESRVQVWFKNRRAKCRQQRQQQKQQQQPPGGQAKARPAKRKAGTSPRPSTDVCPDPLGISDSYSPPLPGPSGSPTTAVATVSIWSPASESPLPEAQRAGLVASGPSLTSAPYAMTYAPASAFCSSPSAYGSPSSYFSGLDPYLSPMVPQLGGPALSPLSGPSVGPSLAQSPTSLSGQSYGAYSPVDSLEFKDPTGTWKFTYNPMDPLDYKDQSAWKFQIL
The target of another experiment is ETV1 (Homo sapiens, UniProt P50549 1-477). The note with it: protein: recombinant; tags: N-terminal GST; dsDNA, one strand shown. The essentials: as §1
Sequence of ETV1 (P50549 whole entry): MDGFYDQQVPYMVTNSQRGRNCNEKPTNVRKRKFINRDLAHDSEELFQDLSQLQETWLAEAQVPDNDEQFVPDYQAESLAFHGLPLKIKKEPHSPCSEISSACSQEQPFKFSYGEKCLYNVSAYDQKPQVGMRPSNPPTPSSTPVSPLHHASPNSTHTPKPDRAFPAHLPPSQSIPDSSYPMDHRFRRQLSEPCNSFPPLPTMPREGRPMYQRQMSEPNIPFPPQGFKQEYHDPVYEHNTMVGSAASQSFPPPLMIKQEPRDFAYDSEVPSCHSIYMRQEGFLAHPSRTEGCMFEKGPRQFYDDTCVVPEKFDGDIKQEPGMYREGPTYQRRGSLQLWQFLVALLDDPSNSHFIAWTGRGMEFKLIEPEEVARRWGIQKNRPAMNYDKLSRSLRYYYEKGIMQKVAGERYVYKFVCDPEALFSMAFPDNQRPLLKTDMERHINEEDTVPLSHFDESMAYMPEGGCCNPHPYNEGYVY

Sequence of ETV5 (P41161 whole entry): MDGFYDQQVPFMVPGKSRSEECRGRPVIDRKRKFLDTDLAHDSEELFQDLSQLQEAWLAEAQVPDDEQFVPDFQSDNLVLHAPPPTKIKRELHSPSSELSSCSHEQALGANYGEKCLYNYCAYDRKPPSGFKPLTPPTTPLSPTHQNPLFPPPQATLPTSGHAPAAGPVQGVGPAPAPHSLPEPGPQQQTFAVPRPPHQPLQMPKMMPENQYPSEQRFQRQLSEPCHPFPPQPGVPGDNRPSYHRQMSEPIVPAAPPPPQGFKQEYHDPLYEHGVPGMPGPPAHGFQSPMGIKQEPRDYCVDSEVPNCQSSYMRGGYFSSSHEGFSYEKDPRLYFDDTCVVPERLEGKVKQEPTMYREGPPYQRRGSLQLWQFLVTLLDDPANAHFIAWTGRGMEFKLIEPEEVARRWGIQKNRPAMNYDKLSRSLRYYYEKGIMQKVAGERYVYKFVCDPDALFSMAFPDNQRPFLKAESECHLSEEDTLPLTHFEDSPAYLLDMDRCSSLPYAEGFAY
Sequence of ELF1 (P32519 whole entry): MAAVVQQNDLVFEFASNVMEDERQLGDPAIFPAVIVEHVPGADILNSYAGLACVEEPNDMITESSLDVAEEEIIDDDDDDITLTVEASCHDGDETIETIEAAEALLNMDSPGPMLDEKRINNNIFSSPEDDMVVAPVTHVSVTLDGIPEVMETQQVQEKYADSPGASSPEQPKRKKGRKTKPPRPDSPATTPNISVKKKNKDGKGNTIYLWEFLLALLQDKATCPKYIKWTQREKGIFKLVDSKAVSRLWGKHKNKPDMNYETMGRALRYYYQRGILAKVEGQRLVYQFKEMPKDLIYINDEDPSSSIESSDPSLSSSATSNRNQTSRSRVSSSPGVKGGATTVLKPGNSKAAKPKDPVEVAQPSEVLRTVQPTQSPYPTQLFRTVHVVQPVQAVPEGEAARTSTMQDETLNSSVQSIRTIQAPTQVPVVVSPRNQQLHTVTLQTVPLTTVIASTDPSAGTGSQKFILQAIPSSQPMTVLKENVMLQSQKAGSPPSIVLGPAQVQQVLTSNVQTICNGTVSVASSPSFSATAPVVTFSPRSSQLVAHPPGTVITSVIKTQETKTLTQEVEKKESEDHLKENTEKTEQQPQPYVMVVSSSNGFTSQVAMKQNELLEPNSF
Sequence of SPIB (Q01892 whole entry): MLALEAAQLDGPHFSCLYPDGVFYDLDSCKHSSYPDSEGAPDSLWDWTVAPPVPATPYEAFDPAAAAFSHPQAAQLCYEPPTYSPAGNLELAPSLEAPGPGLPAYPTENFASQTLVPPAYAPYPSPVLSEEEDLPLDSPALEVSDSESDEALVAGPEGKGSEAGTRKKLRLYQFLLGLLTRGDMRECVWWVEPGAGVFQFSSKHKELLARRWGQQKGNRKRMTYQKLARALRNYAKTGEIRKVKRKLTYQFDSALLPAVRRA

Regarding CTTTCT, the binding signal is 1.6 fold enrichment (6-mer frequency, TF over GST control) with FLI1; 1.6 fold enrichment (6-mer frequency, TF over GST control) with ELK1; 1.5 fold enrichment (6-mer frequency, TF over GST control) in the experiment with GABPA; 1.53 fold enrichment (6-mer frequency, TF over GST control) in the experiment with ERG; 1.55 fold enrichment (6-mer frequency, TF over GST control) with ELF1; 1.53 fold enrichment (6-mer frequency, TF over GST control) in the experiment with EHF. The binding signal with SPI1 is 1.67 fold enrichment (6-mer frequency, TF over GST control); with SPIB, 1.48 fold enrichment (6-mer frequency, TF over GST control); in the experiment with ELK3, 1.65 fold enrichment (6-mer frequency, TF over GST control); with FEV, 1.47 fold enrichment (6-mer frequency, TF over GST control); with ETV5 it was 1.52 fold enrichment (6-mer frequency, TF over GST control); in the experiment with HSF1 it was 2.74 fold enrichment (6-mer frequency, TF over GST control). Besides, the binding signal in the experiment with SPIC was 1.67 fold enrichment (6-mer frequency, TF over GST control); with ELF4, 1.48 fold enrichment (6-mer frequency, TF over GST control); in the experiment with ELK4, 1.54 fold enrichment (6-mer frequency, TF over GST control); with ETV2, 1.65 fold enrichment (6-mer frequency, TF over GST control); with ELF3, 1.73 fold enrichment (6-mer frequency, TF over GST control); with CRX, 1.76 fold enrichment (6-mer frequency, TF over GST control). Further, the binding signal with ETV1 is 1.56 fold enrichment (6-mer frequency, TF over GST control).
